In the supplement of paper PMC12282887:
± gives the standard deviation of the averaged measurements.

Tests used:
Experiment in all cases: promoter activity interaction Z-score (Lux/OD deviation from empty-vector control); higher = stronger promoter induction by the compound
[1] = test system: E. coli BW25113 acrABp lux reporter
In short: (§1)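 Four 1:2 dilutions of each compound were tested in biological duplicates on E. coli BW25113 carrying low-copy luxCDABE promoter reporters, either wild type or deleted for one of three genes. Cultures of 40 µl LB Lennox in 384-well plates were kept at 37°C and read for OD600 and luminescence every 30 min for 12 h. Integration windows were 0–8 h for wild type and 1–9 h for deletion strains, and wells under 10% of the median growth value were discarded. The score is a Z-transformed residual of growth-normalised luminescence relative to a control fit.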

[2] = test system: E. coli BW25113 marRABp lux reporter
In short: as §1

[3] = test system: E. coli BW25113 micFp lux reporter
In short: as §1

[4] = test system: E. coli BW25113 ompFp lux reporter
In short: as §1

[5] = test system: E. coli BW25113 robp lux reporter
In short: as §1

[6] = test system: E. coli BW25113 soxSp lux reporter
In short: as §1

[7] = test system: E. coli BW25113 tolCp lux reporter
In short: as §1

[8] = 23 µg/ml, genetic background: wild type
[9] = 23 µg/ml, genetic background: ΔmarA
[10] = 23 µg/ml, genetic background: Δrob
[11] = 23 µg/ml, genetic background: ΔsoxS
[12] = 46 µg/ml, genetic background: wild type
[13] = 46 µg/ml, genetic background: ΔmarA
[14] = 46 µg/ml, genetic background: Δrob
[15] = 46 µg/ml, genetic background: ΔsoxS
[16] = 92.1 µg/ml, genetic background: wild type
[17] = 92.1 µg/ml, genetic background: ΔmarA
[18] = 92.1 µg/ml, genetic background: Δrob
[19] = 92.1 µg/ml, genetic background: ΔsoxS
[20] = 184.2 µg/ml, genetic background: wild type
[21] = 184.2 µg/ml, genetic background: ΔmarA
[22] = 184.2 µg/ml, genetic background: Δrob
[23] = 184.2 µg/ml, genetic background: ΔsoxS

In the case of `COc1cc(/C=C/C(=O)CC(=O)/C=C/c2ccc(O)c(OC)c2)ccc1O` [Curcumin], the “promoter activity interaction Z-score” value [1, 8] is reported as -0.214 ± 0.21, the “promoter activity interaction Z-score” value [1, 9] is reported as 1.82 ± 1 and the “promoter activity interaction Z-score” value [1, 10] is reported as 0.162 ± 0.49. For the same compound, the “promoter activity interaction Z-score” value [1, 11] was 0.139 ± 0.18, the “promoter activity interaction Z-score” value [1, 12] was 0.341 ± 0.83 and the “promoter activity interaction Z-score” value [1, 13] was 1.2 ± 0.066. The “promoter activity interaction Z-score” value [1, 14] was 0.14 ± 0.34, the “promoter activity interaction Z-score” value [1, 15] was 0.0402 ± 0.48 and the “promoter activity interaction Z-score” value [1, 16] was 0.529 ± 0.2. For the same compound, the “promoter activity interaction Z-score” value [1, 17] was 1.08 ± 0.031, the “promoter activity interaction Z-score” value [1, 18] was 0.869 ± 0.75 and the “promoter activity interaction Z-score” value [1, 19] was 0.0855 ± 0.34. The “promoter activity interaction Z-score” value [1, 20] was 0.33 ± 0.052, the “promoter activity interaction Z-score” value [1, 21] was 1.06 ± 1.1 and the “promoter activity interaction Z-score” value [1, 22] was 1.36 ± 1.6. The “promoter activity interaction Z-score” value [1, 23] was 0.0296 ± 0.41, the “promoter activity interaction Z-score” value [2, 8] was 0.0587 ± 1 and the “promoter activity interaction Z-score” value [2, 9] was 0.238 ± 0.1. For the same compound, the “promoter activity interaction Z-score” value [2, 10] was 0.099 ± 0.28, the “promoter activity interaction Z-score” value [2, 11] was 0.112 ± 0.41 and the “promoter activity interaction Z-score” value [2, 12] was -0.237 ± 0.12. For the same compound, the “promoter activity interaction Z-score” value [2, 13] was 0.377 ± 0.29, the “promoter activity interaction Z-score” value [2, 14] was -0.00179 ± 0.26 and the “promoter activity interaction Z-score” value [2, 15] was -0.0875 ± 0.19. For the same compound, the “promoter activity interaction Z-score” value [2, 16] was 0.812 ± 0.01, the “promoter activity interaction Z-score” value [2, 17] was 1.05 ± 0.41 and the “promoter activity interaction Z-score” value [2, 18] was 0.00921 ± 0.51. For the same compound, the “promoter activity interaction Z-score” value [2, 19] was -0.225 ± 0.28, the “promoter activity interaction Z-score” value [2, 20] was 0.402 ± 1 and the “promoter activity interaction Z-score” value [2, 21] was -0.341 ± 0.046. For the same compound, the “promoter activity interaction Z-score” value [2, 22] was 0.198 ± 0.15, the “promoter activity interaction Z-score” value [2, 23] was -0.312 ± 0.3 and the “promoter activity interaction Z-score” value [3, 8] was -0.542 ± 0.23. For the same compound, the “promoter activity interaction Z-score” value [3, 9] was 0.217 ± 0.034, the “promoter activity interaction Z-score” value [3, 10] was -0.24 ± 0.022 and the “promoter activity interaction Z-score” value [3, 11] was -0.0851 ± 0.53. The “promoter activity interaction Z-score” value [3, 12] was -0.984 ± 0.24, the “promoter activity interaction Z-score” value [3, 13] was 0.275 ± 0.043 and the “promoter activity interaction Z-score” value [3, 14] was -0.0884 ± 0.0078. The “promoter activity interaction Z-score” value [3, 15] was 0.00161 ± 0.34, the “promoter activity interaction Z-score” value [3, 16] was -0.158 ± 0.37 and the “promoter activity interaction Z-score” value [3, 17] was 0.257 ± 0.096. The “promoter activity interaction Z-score” value [3, 18] was -0.122 ± 0.094, the “promoter activity interaction Z-score” value [3, 19] was -0.241 ± 0.17 and the “promoter activity interaction Z-score” value [3, 20] was -0.608 ± 0.096. The “promoter activity interaction Z-score” value [3, 21] was 0.122 ± 0.096, the “promoter activity interaction Z-score” value [3, 22] was -0.251 ± 0.11 and the “promoter activity interaction Z-score” value [3, 23] was 0.0295 ± 0.21. The “promoter activity interaction Z-score” value [4, 8] was -0.638 ± 0.26, the “promoter activity interaction Z-score” value [4, 9] was 0.332 ± 0.5 and the “promoter activity interaction Z-score” value [4, 10] was 0.137 ± 1.3. For the same compound, the “promoter activity interaction Z-score” value [4, 11] was -0.824 ± 0.29, the “promoter activity interaction Z-score” value [4, 12] was -0.568 ± 0.12 and the “promoter activity interaction Z-score” value [4, 13] was 0.31 ± 0.57. For the same compound, the “promoter activity interaction Z-score” value [4, 14] was 0.208 ± 0.91, the “promoter activity interaction Z-score” value [4, 15] was -0.0625 ± 1.2 and the “promoter activity interaction Z-score” value [4, 16] was -0.201 ± 0.71. The “promoter activity interaction Z-score” value [4, 17] was -0.362 ± 0.33, the “promoter activity interaction Z-score” value [4, 18] was 0.836 ± 0.9 and the “promoter activity interaction Z-score” value [4, 19] was -0.27 ± 0.58. The “promoter activity interaction Z-score” value [4, 20] was -0.368 ± 0.11, the “promoter activity interaction Z-score” value [4, 21] was -0.675 ± 0.88 and the “promoter activity interaction Z-score” value [4, 22] was -0.647 ± 0.46. For the same compound, the “promoter activity interaction Z-score” value [4, 23] was -0.351 ± 0.82, the “promoter activity interaction Z-score” value [5, 8] was 0.788 ± 0.71 and the “promoter activity interaction Z-score” value [5, 9] was 1.07 ± 0.14. The “promoter activity interaction Z-score” value [5, 10] was 0.0477 ± 0.46, the “promoter activity interaction Z-score” value [5, 11] was 0.332 ± 0.6 and the “promoter activity interaction Z-score” value [5, 12] was 0.38 ± 0.33. The “promoter activity interaction Z-score” value [5, 13] was 1.13 ± 0.87, the “promoter activity interaction Z-score” value [5, 14] was 0.606 ± 0.79 and the “promoter activity interaction Z-score” value [5, 15] was 0.859 ± 0.5. For the same compound, the “promoter activity interaction Z-score” value [5, 16] was 0.913 ± 0.078, the “promoter activity interaction Z-score” value [5, 17] was 0.411 ± 0.0043 and the “promoter activity interaction Z-score” value [5, 18] was 0.829 ± 1.5. The “promoter activity interaction Z-score” value [5, 19] was -0.797 ± 0.19, the “promoter activity interaction Z-score” value [5, 20] was -0.161 ± 0.49 and the “promoter activity interaction Z-score” value [5, 21] was 0.0014 ± 0.21. The “promoter activity interaction Z-score” value [5, 22] was 0.959 ± 1.3, the “promoter activity interaction Z-score” value [5, 23] was 0.501 ± 0.48 and the “promoter activity interaction Z-score” value [6, 8] was -0.156 ± 0.019. For the same compound, the “promoter activity interaction Z-score” value [6, 9] was 0.209 ± 0.098, the “promoter activity interaction Z-score” value [6, 10] was -0.0921 ± 0.039 and the “promoter activity interaction Z-score” value [6, 11] was 0.264 ± 0.5. The “promoter activity interaction Z-score” value [6, 12] was -0.559 ± 0.02, the “promoter activity interaction Z-score” value [6, 13] was 0.12 ± 0.11 and the “promoter activity interaction Z-score” value [6, 14] was -0.0695 ± 0.0052. The “promoter activity interaction Z-score” value [6, 15] was 0.244 ± 0.33, the “promoter activity interaction Z-score” value [6, 16] was -0.204 ± 0.11 and the “promoter activity interaction Z-score” value [6, 17] was -0.148 ± 0.051. For the same compound, the “promoter activity interaction Z-score” value [6, 18] was -0.206 ± 0.015, the “promoter activity interaction Z-score” value [6, 19] was -0.186 ± 0.41 and the “promoter activity interaction Z-score” value [6, 20] was -0.42 ± 0.036. The “promoter activity interaction Z-score” value [6, 21] was -0.399 ± 0.12, the “promoter activity interaction Z-score” value [6, 22] was -0.341 ± 0.14 and the “promoter activity interaction Z-score” value [6, 23] was -0.153 ± 0.15. The “promoter activity interaction Z-score” value [7, 8] was -0.731 ± 0.53, the “promoter activity interaction Z-score” value [7, 9] was -0.0769 ± 0.49 and the “promoter activity interaction Z-score” value [7, 10] was -0.819 ± 0.47. The “promoter activity interaction Z-score” value [7, 11] was 0.356 ± 0.35, the “promoter activity interaction Z-score” value [7, 12] was -0.815 ± 0.45 and the “promoter activity interaction Z-score” value [7, 13] was 0.181 ± 0.66. The “promoter activity interaction Z-score” value [7, 14] was -0.0696 ± 0.8, the “promoter activity interaction Z-score” value [7, 15] was -0.467 ± 0.52 and the “promoter activity interaction Z-score” value [7, 16] was -0.469 ± 0.65. For the same compound, the “promoter activity interaction Z-score” value [7, 17] was 0.826 ± 0.17, the “promoter activity interaction Z-score” value [7, 18] was -0.739 ± 0.063 and the “promoter activity interaction Z-score” value [7, 19] was 0.259 ± 0.43. The “promoter activity interaction Z-score” value [7, 20] was -0.549 ± 0.6, the “promoter activity interaction Z-score” value [7, 21] was -0.037 ± 0.23 and the “promoter activity interaction Z-score” value [7, 22] was -0.376 ± 0.11. For the same compound, the “promoter activity interaction Z-score” value [7, 23] was 0.000633 ± 0.47.
